Inconclusive results are not listed. Activity calls are given as the source filed them. Unless noted, the call rests on the fitted dose curve; in most records, active means well fitted curve in the direction sought with a large enough effect in the repeat runs; inconclusive means weak or mixed curves; inactive means no such curve, though single readings can be large; an effect the other way counts as inactive or inconclusive.
What was measured:
[1] = qHTS assay to identify small molecule antagonists of the glucocorticoid receptor (GR) signaling pathway - cell viability counter screen (AID 720693); further: nearly all actives have a fitted effect of over 55% in size
[2] = qHTS assay for identifying genotoxic compounds that show differential cytotoxicity against isogenic chicken DT40 cell lines with known DNA damage response pathways - wild type cell line (AID 743012); further: nearly all actives have a fitted effect of over 60% in size
Procedure, shortened: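 Luminescent ATP viability signal (CellTiter-Glo, 30 min RT) recorded after wild type DT40 cells were incubated with compounds for 40 h at 37 C/5% CO2.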

[3] = qHTS assay for identifying genotoxic compounds that show differential cytotoxicity against isogenic chicken DT40 cell lines with known DNA damage response pathways - Rev3 mutant cell line (AID 743014); further: nearly all actives have a fitted effect of over 55% in size
[4] = qHTS assay for identifying genotoxic compounds that show differential cytotoxicity against isogenic chicken DT40 cell lines with known DNA damage response pathways - Rad54/Ku70 mutant cell line (AID 743015); further: nearly all actives have a fitted effect of over 60% in size
[5] = qHTS assay to identify small molecule antagonists of the androgen receptor (AR) signaling pathway - cell viability counter screen (AID 743033; further: nearly all actives have a fitted effect of over 45% in size)
[6] = qHTS assay to identify small molecule antagonists of the androgen receptor (AR) signaling pathway using the MDA cell line - cell viability counter screen (AID 743041; further: nearly all actives have a fitted effect of over 45% in size)
Procedure, shortened: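 Cytotoxicity counter screen: MDA-kb2 AR-luc cells, compound + R1881, 16 h, 37C, 0% CO2; CellTiter-Fluor added at 15.5 h, fluorescence read after 30 min.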

[7] = qHTS assay to identify small molecule antagonists of the thyroid receptor (TR) signaling pathway - cell viability counter screen (AID 743064); further: nearly all actives have a fitted effect of over 50% in size
Procedure, shortened: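 In rat pituitary GH3.TRE-Luc reporter cells co-exposed to compound and 1 nM T3 for 23.5 h, cytotoxicity was assessed with CellTiter-Fluor in the same wells, read by fluorescence.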

[8] = qHTS assay to identify small molecule antagonists of the thyroid receptor (TR) signaling pathway (AID 743065); further: series mostly up to about 70 µM; nearly all actives have a fitted effect of over 55% in size
Procedure, shortened: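 GH3.TRE-Luc rat pituitary cells (two TREs driving luciferase) were dosed with compound, then stimulated with 1 nM T3 (final) for 23.5 h at 37 C. ONE-Glo luminescence was the read-out, with CellTiter-Fluor fluorescence as the cytotoxicity counter-screen.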

[9] = tested on: thyroid hormone receptor (rat, GH3 cells); test: qHTS assay to identify small molecule agonists of the thyroid receptor (TR) signaling pathway (AID 743066; calls by dose curve)
[10] = molecular target: Estrogen receptor (Homo sapiens) (UniProt P03372); test: qHTS assay to identify small molecule antagonists of the estrogen receptor alpha (ER-alpha) signaling pathway (AID 743069; active means well fitted curve in the direction sought with a large enough effect in the signal ratio in the repeat runs, not every such curve was filed as active; the % refers to the signal ratio)
Procedure, shortened: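 Beta-lactamase FRET fluorescence is read after 2 hr at room temperature with LiveBLAzer B/G substrate. Before that, ER-alpha-bla HEK293 cells sit 4 hr after plating, then receive compound plus 17beta-estradiol and incubate 18 hr at 37C.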

[11] = qHTS assay to identify small molecule antagonists of the estrogen receptor alpha (ER-alpha) signaling pathway - cell viability counter screen (AID 743074; calls by dose curve;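 further: HEK293 cells carrying ER-alpha-UAS-bla reporter stimulated with 17beta-estradiol; nearly all actives have a fitted effect of over 45% in size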)
[12] = molecular target: Estrogen receptor (Homo sapiens) (UniProt P03372); test: qHTS assay to identify small molecule agonists of the estrogen receptor alpha (ER-alpha) signaling pathway (AID 743075; calls by dose curve;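 further: HEK293 GripTite cells with ER-alpha and UAS-driven beta-lactamase reporter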)
[13] = molecular target: Estrogen receptor (Homo sapiens) (UniProt P03372); test: qHTS assay to identify small molecule agonists of the estrogen receptor alpha (ER-alpha) signaling pathway using the BG1 cell line (AID 743079); further: nearly all actives have a fitted effect of over 20% in size
[14] = qHTS assay to identify small molecule antagonists of the estrogen receptor alpha (ER-alpha) signaling pathway using the BG1 cell line (AID 743080; calls by dose curve;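 further: BG1 cells stimulated with 17beta-estradiol alongside compound; series mostly up to about 70 µM; nearly all actives have a fitted effect of over 25% in size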)
Procedure, shortened: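 BG1Luc4E2, endogenous ER-alpha, 4xERE-luc; 5 d charcoal-stripped FBS, phenol red free; 24 h plating; cpd + 17beta-estradiol 21.5 h, 37 C/5% CO2; CellTiter-Fluor viability 30 min, then ONE-Glo luciferase 30 min RT.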

[15] = qHTS assay to identify small molecule antagonists of the estrogen receptor alpha (ER-alpha) signaling pathway using the BG1 cell line - cell viability counter screen (AID 743081);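 further: compound given together with 17beta-estradiol as the ER stimulus; series mostly up to about 70 µM; nearly all actives have a fitted effect of over 45% in size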
Aromatase (Homo sapiens) = Aromatase (Homo sapiens) (UniProt P11511); test: qHTS assay to identify aromatase inhibitors (AID 743083); further: series mostly up to about 70 µM; nearly all actives have a fitted effect of over 55% in size
[16] = qHTS assay to identify aromatase inhibitors - cell viability counter screen (AID 743084)
[17] = molecular target: Androgen receptor (Homo sapiens) (UniProt P10275); test: qHTS assay to identify small molecule agonists of the androgen receptor (AR) signaling pathway (AID 743036; active means well fitted activation curve with a large enough effect in the signal ratio in the repeat runs, with a control signal flat, not every such curve was filed as active; the % refers to the signal ratio)
Procedure, shortened: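 Cell-based FRET reporter assay: HEK293 line with a UAS-beta-lactamase construct, compounds added in DMSO, 16 h exposure at 37C, then 2 h substrate step at room temperature and fluorescence intensity read.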

[18] = molecular target: Androgen receptor (Homo sapiens) (UniProt P10275); test: qHTS assay to identify small molecule agonists of the androgen receptor (AR) signaling pathway using the MDA cell line (AID 743040; further: nearly all actives have a fitted effect of over 20% in size)
Procedure, shortened: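 Luciferase read-out, ONE-Glo, 30 min RT. Cells: MDA-kb2 AR-luc, MMTV promoter with AR and GR response elements. Compound exposure 16 h, 37C, 0% CO2, after 5 h pre-incubation. qHTS agonist mode.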

[19] = molecular target: Androgen receptor (Homo sapiens) (UniProt P10275); test: qHTS assay to identify small molecule antagonists of the androgen receptor (AR) signaling pathway (AID 743035; active means well fitted inhibition curve with a large enough effect in the signal ratio in the repeat runs, not every such curve was filed as active; the % refers to the signal ratio)
Procedure, shortened: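 Quantitative HTS of the Tox21 10K library used HEK293 AR-UAS-bla cells stimulated with R1881 alongside compound for 16 h at 37C, followed by beta-lactamase FRET detection (LiveBLAzer B/G, 2 h, RT).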

Measured: Potency

Sequence of Aromatase (Homo sapiens) (P11511 whole entry, looked up): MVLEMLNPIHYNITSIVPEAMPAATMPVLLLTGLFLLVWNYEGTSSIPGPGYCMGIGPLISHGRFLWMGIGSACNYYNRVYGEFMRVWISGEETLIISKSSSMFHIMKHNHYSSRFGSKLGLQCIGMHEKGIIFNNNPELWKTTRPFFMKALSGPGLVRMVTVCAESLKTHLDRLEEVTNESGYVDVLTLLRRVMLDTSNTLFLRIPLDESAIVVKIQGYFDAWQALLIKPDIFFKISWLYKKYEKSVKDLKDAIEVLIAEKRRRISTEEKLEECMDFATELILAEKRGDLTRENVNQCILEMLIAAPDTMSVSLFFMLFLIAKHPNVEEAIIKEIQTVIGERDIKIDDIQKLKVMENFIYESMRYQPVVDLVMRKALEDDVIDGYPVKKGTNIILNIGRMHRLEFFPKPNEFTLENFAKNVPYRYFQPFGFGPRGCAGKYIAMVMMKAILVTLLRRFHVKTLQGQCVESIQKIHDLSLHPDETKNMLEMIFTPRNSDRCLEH
Sequence of Androgen receptor (Homo sapiens) (P10275 whole entry, looked up): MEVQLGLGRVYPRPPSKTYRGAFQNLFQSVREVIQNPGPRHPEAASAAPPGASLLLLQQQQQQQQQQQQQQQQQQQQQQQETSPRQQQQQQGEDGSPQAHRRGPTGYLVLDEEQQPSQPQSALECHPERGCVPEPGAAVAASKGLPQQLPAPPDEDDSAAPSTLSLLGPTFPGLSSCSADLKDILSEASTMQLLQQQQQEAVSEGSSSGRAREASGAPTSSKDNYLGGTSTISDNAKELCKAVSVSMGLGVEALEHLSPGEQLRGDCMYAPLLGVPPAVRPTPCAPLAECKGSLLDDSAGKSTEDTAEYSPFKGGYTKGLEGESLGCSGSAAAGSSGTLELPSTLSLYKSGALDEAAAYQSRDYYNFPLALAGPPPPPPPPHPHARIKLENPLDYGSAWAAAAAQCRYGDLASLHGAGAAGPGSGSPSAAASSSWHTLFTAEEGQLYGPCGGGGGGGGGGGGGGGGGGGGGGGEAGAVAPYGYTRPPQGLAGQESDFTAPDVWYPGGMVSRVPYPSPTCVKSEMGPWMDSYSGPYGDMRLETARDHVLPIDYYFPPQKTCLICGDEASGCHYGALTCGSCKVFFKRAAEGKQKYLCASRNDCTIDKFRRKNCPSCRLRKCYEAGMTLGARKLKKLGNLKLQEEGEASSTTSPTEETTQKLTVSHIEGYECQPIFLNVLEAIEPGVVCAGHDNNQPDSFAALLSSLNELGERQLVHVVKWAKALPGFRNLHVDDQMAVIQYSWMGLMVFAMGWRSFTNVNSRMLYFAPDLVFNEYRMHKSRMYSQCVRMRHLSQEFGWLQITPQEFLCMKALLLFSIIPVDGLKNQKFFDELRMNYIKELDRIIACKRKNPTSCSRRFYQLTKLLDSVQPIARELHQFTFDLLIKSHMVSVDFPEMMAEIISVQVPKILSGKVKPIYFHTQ
Sequence of Estrogen receptor (Homo sapiens) (P03372 whole entry, looked up): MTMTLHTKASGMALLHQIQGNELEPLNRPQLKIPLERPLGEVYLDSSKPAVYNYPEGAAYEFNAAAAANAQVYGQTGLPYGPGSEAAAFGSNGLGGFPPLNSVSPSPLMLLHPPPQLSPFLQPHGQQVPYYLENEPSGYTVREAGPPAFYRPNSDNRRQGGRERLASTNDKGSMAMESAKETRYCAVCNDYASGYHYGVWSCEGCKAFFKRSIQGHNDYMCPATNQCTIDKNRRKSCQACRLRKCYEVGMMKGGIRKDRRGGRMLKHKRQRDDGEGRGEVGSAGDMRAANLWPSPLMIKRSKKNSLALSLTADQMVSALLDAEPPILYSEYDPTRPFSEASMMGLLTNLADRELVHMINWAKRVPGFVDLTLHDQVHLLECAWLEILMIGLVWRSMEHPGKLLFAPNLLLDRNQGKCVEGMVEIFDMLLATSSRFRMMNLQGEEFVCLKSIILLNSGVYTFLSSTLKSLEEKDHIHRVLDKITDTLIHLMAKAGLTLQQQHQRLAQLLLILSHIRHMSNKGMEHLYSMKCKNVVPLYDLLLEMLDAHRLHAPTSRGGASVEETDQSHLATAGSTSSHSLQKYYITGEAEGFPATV

Cc1ccc(NC(N)=O)cc1
not listed: [17] | [18] | [19]
inactive: all other assays above

CNC(C)=O
not listed: [17] | [18] | [19]
inactive: all other assays above

CC/C=C\CCOC(=O)c1ccccc1
not listed: [8] | [9] | [19]
inactive: all other assays above

NNC(=O)OCc1ccccc1
not listed: [6]
inactive: all other assays above

Cc1cc(O)c(Cl)cc1C
not listed: [17] | [18] | [19]
inactive: all other assays above

Cc1ccc(N)nc1
inactive: all assays above

O=S(=O)(O)c1ccc(Cl)cc1
not listed: [17] | [18] | [19]
inactive: all other assays above

CCCCCCCCCCCBr
not listed: [17] | [18] | [19]
inactive: all other assays above

O=Cc1ccc(C(=O)O)cc1
not listed: [17] | [18] | [19]
inactive: all other assays above

N=C(N)S(=O)O
not listed: [17] | [18] | [19]
inactive: all other assays above

Cc1ccc2cccnc2c1
not listed: [7]
inactive: all other assays above

C=CC(C)(CCC=C(C)C)OC(=O)C(C)C (configuration not stated)
not listed: [17] | [18] | [19]
inactive: all other assays above

C/C=C(\C)C=O
not listed: [17] | [18] | [19]
inactive: all other assays above

CC(C)CC(O)Cc1ccccc1 (configuration not stated)
not listed: [13] | [16]
inactive: all other assays above

CCN(CC)CC
not listed: [17] | [18] | [19]
inactive: all other assays above

C=C(C)C(=O)OCCCC
not listed: [10] | [12] | [13] | [14] | [17] | [18]
inactive: all other assays above
